Binding signal data for 5 sequences are collected here from publication PMC11006913.

Holding throughout (assay): PBM; 200 nM protein, PBS
Details in all cases: dsDNA, one strand shown

Assay [1] has as its target HESX1 (Homo sapiens, UniProt Q9UBX0 95-180, R165K).
For assay [2], the target named is SHOX (Homo sapiens, UniProt O15266 103-189).
For assay [3], the target named is ALX4 (Homo sapiens, UniProt Q9H161 200-286, Q225E).
For assay [4], the target named is HESX1 (Homo sapiens, UniProt Q9UBX0 95-180).
Assay [5] deals with MSX2 (Homo sapiens, UniProt P35548 130-214, R199I).
Assay [6] addresses ALX1 (Homo sapiens, UniProt Q15699 118-204, L144V).
Assay [7] has as its target ALX3 (Homo sapiens, UniProt O95076 139-225, N203Q).
Assay [8] concerns the target SHOX (Homo sapiens, UniProt O15266 103-189, R173C).
Assay [9] deals with ALX1 (Homo sapiens, UniProt Q15699 118-204, L144R).
Assay [10] concerns the target ALX3 (Homo sapiens, UniProt O95076 139-225).
Assay [11] has as its target PROP1 (Homo sapiens, UniProt O75360 56-141).
The target of assay [12] is HESX1 (Homo sapiens, UniProt Q9UBX0 95-180, R109Q).
Assay [13] addresses PROP1 (Homo sapiens, UniProt O75360 56-141, R99H).
The target of assay [14] is ALX3 (Homo sapiens, UniProt O95076 139-225, L168Q).
In assay [15] the target is HESX1 (Homo sapiens, UniProt Q9UBX0 95-180, P111T).
Assay [16] addresses ALX3 (Homo sapiens, UniProt O95076 139-225, L168V).
Assay [17] concerns the target PROP1 (Homo sapiens, UniProt O75360 56-141, F88S).
The target of assay [18] is HESX1 (Homo sapiens, UniProt Q9UBX0 95-180, F115L).
Assay [19] has as its target ALX1 (Homo sapiens, UniProt Q15699 118-204).
The target in assay [20] is ALX3 (Homo sapiens, UniProt O95076 139-225, N203S).
Sequence of ALX3 (Homo sapiens, UniProt O95076 139-225, N203S) (O95076 139-225 N203S): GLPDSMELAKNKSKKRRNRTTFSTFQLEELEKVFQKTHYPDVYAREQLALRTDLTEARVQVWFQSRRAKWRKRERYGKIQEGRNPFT

Sequence of HESX1 (Homo sapiens, UniProt Q9UBX0 95-180, R165K) (Q9UBX0 95-180 R165K): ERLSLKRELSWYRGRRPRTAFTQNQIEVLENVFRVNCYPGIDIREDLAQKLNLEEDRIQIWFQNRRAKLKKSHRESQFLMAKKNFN
Sequence of PROP1 (Homo sapiens, UniProt O75360 56-141, F88S) (O75360 56-141 F88S): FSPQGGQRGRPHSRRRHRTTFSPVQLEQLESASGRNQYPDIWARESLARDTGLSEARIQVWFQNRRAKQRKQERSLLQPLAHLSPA
Sequence of PROP1 (Homo sapiens, UniProt O75360 56-141, R99H) (O75360 56-141 R99H): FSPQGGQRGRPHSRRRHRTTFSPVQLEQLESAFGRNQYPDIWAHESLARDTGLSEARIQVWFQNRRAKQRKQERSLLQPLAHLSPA
Sequence of ALX4 (Q9H161 200-286 Q225E): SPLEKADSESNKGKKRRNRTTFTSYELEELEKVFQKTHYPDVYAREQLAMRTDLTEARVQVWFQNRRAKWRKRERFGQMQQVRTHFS
Sequence of ALX1 (Homo sapiens, UniProt Q15699 118-204, L144R) (Q15699 118-204 L144R): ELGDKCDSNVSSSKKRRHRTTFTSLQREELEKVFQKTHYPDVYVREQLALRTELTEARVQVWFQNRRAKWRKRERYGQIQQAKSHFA
Sequence of ALX3 (Homo sapiens, UniProt O95076 139-225, L168V) (O95076 139-225 L168V): as the sequence (O95076 139-225 N203S) above, with L30V, S65N counted along it
Sequence of MSX2 (P35548 130-214 R199I): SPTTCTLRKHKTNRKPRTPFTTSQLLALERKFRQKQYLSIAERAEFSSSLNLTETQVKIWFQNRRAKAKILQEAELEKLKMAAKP
Sequence of ALX3 (Homo sapiens, UniProt O95076 139-225, L168Q) (O95076 139-225 L168Q): as the sequence (O95076 139-225 N203S) above, with L30Q, S65N counted along it
Sequence of SHOX (Homo sapiens, UniProt O15266 103-189, R173C) (O15266 103-189 R173C): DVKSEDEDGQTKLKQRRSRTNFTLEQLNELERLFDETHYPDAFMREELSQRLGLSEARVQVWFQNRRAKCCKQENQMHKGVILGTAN
Sequence of HESX1 (Homo sapiens, UniProt Q9UBX0 95-180, P111T) (Q9UBX0 95-180 P111T): as the sequence (Q9UBX0 95-180 R165K) above, with P17T, K71R counted along it
Sequence of ALX3 (Homo sapiens, UniProt O95076 139-225, N203Q) (O95076 139-225 N203Q): as the sequence (O95076 139-225 N203S) above, with S65Q counted along it
Sequence of HESX1 (Homo sapiens, UniProt Q9UBX0 95-180, R109Q) (Q9UBX0 95-180 R109Q): as the sequence (Q9UBX0 95-180 R165K) above, with R15Q, K71R counted along it
Sequence of HESX1 (Homo sapiens, UniProt Q9UBX0 95-180) (Q9UBX0 95-180): as the sequence (Q9UBX0 95-180 R165K) above, with K71R counted along it
Sequence of PROP1 (Homo sapiens, UniProt O75360 56-141) (O75360 56-141): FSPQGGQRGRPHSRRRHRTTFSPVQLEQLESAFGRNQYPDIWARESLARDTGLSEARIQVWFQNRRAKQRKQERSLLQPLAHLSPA
Sequence of ALX1 (Homo sapiens, UniProt Q15699 118-204) (Q15699 118-204): as the sequence (Q15699 118-204 L144R) above, with R27L counted along it
Sequence of ALX3 (Homo sapiens, UniProt O95076 139-225) (O95076 139-225): as the sequence (O95076 139-225 N203S) above, with S65N counted along it
Sequence of ALX1 (Homo sapiens, UniProt Q15699 118-204, L144V) (Q15699 118-204 L144V): as the sequence (Q15699 118-204 L144R) above, with R27V counted along it
Sequence of SHOX (Homo sapiens, UniProt O15266 103-189) (O15266 103-189): as the sequence (O15266 103-189 R173C) above, with C71R counted along it
Sequence of HESX1 (Homo sapiens, UniProt Q9UBX0 95-180, F115L) (Q9UBX0 95-180 F115L): as the sequence (Q9UBX0 95-180 R165K) above, with F21L, K71R counted along it

For AGCAATTA, the binding signal is 12.6 upbm affinity estimate (log intensity, higher = more binding, comparable within an allelic series) in assay [1]; 11.9 upbm affinity estimate (log intensity, higher = more binding, comparable within an allelic series) in assay [2]; 13 upbm affinity estimate (log intensity, higher = more binding, comparable within an allelic series) in [3]; 12.7 upbm affinity estimate (log intensity, higher = more binding, comparable within an allelic series) in [4]; 13.2 upbm affinity estimate (log intensity, higher = more binding, comparable within an allelic series) in assay [5]; 11.6 upbm affinity estimate (log intensity, higher = more binding, comparable within an allelic series) in [6]. Also, the binding signal was 8.32 upbm affinity estimate (log intensity, higher = more binding, comparable within an allelic series) in [7]; 9.41 upbm affinity estimate (log intensity, higher = more binding, comparable within an allelic series) in assay [8]; 11.3 upbm affinity estimate (log intensity, higher = more binding, comparable within an allelic series) in assay [9]; 12.4 upbm affinity estimate (log intensity, higher = more binding, comparable within an allelic series) in assay [10]; 11.4 upbm affinity estimate (log intensity, higher = more binding, comparable within an allelic series) in assay [11]; 9.19 upbm affinity estimate (log intensity, higher = more binding, comparable within an allelic series) in [12]. Also, the binding signal in assay [13] was 11.4 upbm affinity estimate (log intensity, higher = more binding, comparable within an allelic series); in assay [14] it was 10.5 upbm affinity estimate (log intensity, higher = more binding, comparable within an allelic series); in [15], 11.1 upbm affinity estimate (log intensity, higher = more binding, comparable within an allelic series); in assay [16] it was 9.97 upbm affinity estimate (log intensity, higher = more binding, comparable within an allelic series); in assay [17], 7.59 upbm affinity estimate (log intensity, higher = more binding, comparable within an allelic series); in [18], 7.88 upbm affinity estimate (log intensity, higher = more binding, comparable within an allelic series). Also, the binding signal in assay [19] is 12.2 upbm affinity estimate (log intensity, higher = more binding, comparable within an allelic series); in assay [20], 8.41 upbm affinity estimate (log intensity, higher = more binding, comparable within an allelic series).

With ATCAATTA, the binding signal in assay [1] is 13.5 upbm affinity estimate (log intensity, higher = more binding, comparable within an allelic series); in assay [2], 12.6 upbm affinity estimate (log intensity, higher = more binding, comparable within an allelic series); in assay [3] it was 13.7 upbm affinity estimate (log intensity, higher = more binding, comparable within an allelic series); in [4], 13.4 upbm affinity estimate (log intensity, higher = more binding, comparable within an allelic series); in assay [5] it was 13.1 upbm affinity estimate (log intensity, higher = more binding, comparable within an allelic series); in assay [6] it was 12 upbm affinity estimate (log intensity, higher = more binding, comparable within an allelic series). The binding signal in [7] is 8.5 upbm affinity estimate (log intensity, higher = more binding, comparable within an allelic series); in assay [8], 10.1 upbm affinity estimate (log intensity, higher = more binding, comparable within an allelic series); in [9] it was 11.8 upbm affinity estimate (log intensity, higher = more binding, comparable within an allelic series); in assay [10], 12.7 upbm affinity estimate (log intensity, higher = more binding, comparable within an allelic series); in [11], 11.8 upbm affinity estimate (log intensity, higher = more binding, comparable within an allelic series); in assay [12], 10.2 upbm affinity estimate (log intensity, higher = more binding, comparable within an allelic series). The binding signal in assay [13] was 12.2 upbm affinity estimate (log intensity, higher = more binding, comparable within an allelic series); in [14], 10.9 upbm affinity estimate (log intensity, higher = more binding, comparable within an allelic series); in assay [15] it was 12.1 upbm affinity estimate (log intensity, higher = more binding, comparable within an allelic series); in [16], 10.4 upbm affinity estimate (log intensity, higher = more binding, comparable within an allelic series); in assay [17] it was 7.84 upbm affinity estimate (log intensity, higher = more binding, comparable within an allelic series); in assay [18], 8.22 upbm affinity estimate (log intensity, higher = more binding, comparable within an allelic series). For the same sequence, the binding signal in assay [19] is 12.8 upbm affinity estimate (log intensity, higher = more binding, comparable within an allelic series); in assay [20], 8.66 upbm affinity estimate (log intensity, higher = more binding, comparable within an allelic series).

For the sequence CCTAATTA, the binding signal in assay [1] was 13.4 upbm affinity estimate (log intensity, higher = more binding, comparable within an allelic series); in assay [2] it was 13 upbm affinity estimate (log intensity, higher = more binding, comparable within an allelic series); in [3] it was 14.1 upbm affinity estimate (log intensity, higher = more binding, comparable within an allelic series); in [4], 13.3 upbm affinity estimate (log intensity, higher = more binding, comparable within an allelic series); in [5], 13.2 upbm affinity estimate (log intensity, higher = more binding, comparable within an allelic series); in assay [6] it was 12.2 upbm affinity estimate (log intensity, higher = more binding, comparable within an allelic series). Besides, the binding signal was 8.45 upbm affinity estimate (log intensity, higher = more binding, comparable within an allelic series) in assay [7]; 10.4 upbm affinity estimate (log intensity, higher = more binding, comparable within an allelic series) in assay [8]; 11.8 upbm affinity estimate (log intensity, higher = more binding, comparable within an allelic series) in assay [9]; 12.9 upbm affinity estimate (log intensity, higher = more binding, comparable within an allelic series) in assay [10]; 12.1 upbm affinity estimate (log intensity, higher = more binding, comparable within an allelic series) in assay [11]; 9.96 upbm affinity estimate (log intensity, higher = more binding, comparable within an allelic series) in [12]. Also, the binding signal in assay [13] is 12.2 upbm affinity estimate (log intensity, higher = more binding, comparable within an allelic series); in [14], 11.2 upbm affinity estimate (log intensity, higher = more binding, comparable within an allelic series); in assay [15], 12 upbm affinity estimate (log intensity, higher = more binding, comparable within an allelic series); in [16], 10.8 upbm affinity estimate (log intensity, higher = more binding, comparable within an allelic series); in assay [17], 7.86 upbm affinity estimate (log intensity, higher = more binding, comparable within an allelic series); in [18] it was 8.21 upbm affinity estimate (log intensity, higher = more binding, comparable within an allelic series). The binding signal in assay [19] is 12.9 upbm affinity estimate (log intensity, higher = more binding, comparable within an allelic series); in [20], 8.58 upbm affinity estimate (log intensity, higher = more binding, comparable within an allelic series).

In the case of TATTAGAA, the binding signal in assay [1] is 8 upbm affinity estimate (log intensity, higher = more binding, comparable within an allelic series); in [4], 8.34 upbm affinity estimate (log intensity, higher = more binding, comparable within an allelic series); in assay [15] it was 7.87 upbm affinity estimate (log intensity, higher = more binding, comparable within an allelic series).

In the case of TCAATTAA, the binding signal in assay [1] was 13.4 upbm affinity estimate (log intensity, higher = more binding, comparable within an allelic series); in assay [2] it was 12.4 upbm affinity estimate (log intensity, higher = more binding, comparable within an allelic series); in assay [3], 13.8 upbm affinity estimate (log intensity, higher = more binding, comparable within an allelic series); in [4], 13.2 upbm affinity estimate (log intensity, higher = more binding, comparable within an allelic series); in assay [5] it was 12.8 upbm affinity estimate (log intensity, higher = more binding, comparable within an allelic series); in assay [6], 12 upbm affinity estimate (log intensity, higher = more binding, comparable within an allelic series). Also, the binding signal in assay [7] was 8.44 upbm affinity estimate (log intensity, higher = more binding, comparable within an allelic series); in assay [8] it was 9.85 upbm affinity estimate (log intensity, higher = more binding, comparable within an allelic series); in assay [9] it was 11.7 upbm affinity estimate (log intensity, higher = more binding, comparable within an allelic series); in [10], 12.7 upbm affinity estimate (log intensity, higher = more binding, comparable within an allelic series); in assay [11], 11.6 upbm affinity estimate (log intensity, higher = more binding, comparable within an allelic series); in assay [12], 9.91 upbm affinity estimate (log intensity, higher = more binding, comparable within an allelic series). The binding signal was 12 upbm affinity estimate (log intensity, higher = more binding, comparable within an allelic series) in [13]; 11 upbm affinity estimate (log intensity, higher = more binding, comparable within an allelic series) in assay [14]; 11.9 upbm affinity estimate (log intensity, higher = more binding, comparable within an allelic series) in assay [15]; 10.5 upbm affinity estimate (log intensity, higher = more binding, comparable within an allelic series) in [16]; 7.83 upbm affinity estimate (log intensity, higher = more binding, comparable within an allelic series) in assay [17]; 7.87 upbm affinity estimate (log intensity, higher = more binding, comparable within an allelic series) in [18]. The binding signal in assay [19] was 12.6 upbm affinity estimate (log intensity, higher = more binding, comparable within an allelic series); in [20] it was 8.6 upbm affinity estimate (log intensity, higher = more binding, comparable within an allelic series).
